Laboratory results reported in PubChem BioAssay (EPA / NIEHS).
Inconclusive results are not listed. Activity calls are given as the source filed them. Rule for the calls: active = hit-call score of the fitted dose curve at least 0.9, where 1 is the maximum; inconclusive = response in the unintended direction; inactive = score below 0.9.

Each compound was assayed against human Dopamine Transporter (DAT), SLC6A3 (gene 6531) (UniProt Q01959) (assay: NVS_TR_hDAT: NovaScreen (NVS) Transporter Assay for human Dopamine Transporter (DAT) (AID 2283374);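 note: activity means loss of bound radioligand signal relative to DMSO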).
human Dopamine Transporter (DAT), SLC6A3 (gene 6531), sequence (Q01959 whole entry, looked up): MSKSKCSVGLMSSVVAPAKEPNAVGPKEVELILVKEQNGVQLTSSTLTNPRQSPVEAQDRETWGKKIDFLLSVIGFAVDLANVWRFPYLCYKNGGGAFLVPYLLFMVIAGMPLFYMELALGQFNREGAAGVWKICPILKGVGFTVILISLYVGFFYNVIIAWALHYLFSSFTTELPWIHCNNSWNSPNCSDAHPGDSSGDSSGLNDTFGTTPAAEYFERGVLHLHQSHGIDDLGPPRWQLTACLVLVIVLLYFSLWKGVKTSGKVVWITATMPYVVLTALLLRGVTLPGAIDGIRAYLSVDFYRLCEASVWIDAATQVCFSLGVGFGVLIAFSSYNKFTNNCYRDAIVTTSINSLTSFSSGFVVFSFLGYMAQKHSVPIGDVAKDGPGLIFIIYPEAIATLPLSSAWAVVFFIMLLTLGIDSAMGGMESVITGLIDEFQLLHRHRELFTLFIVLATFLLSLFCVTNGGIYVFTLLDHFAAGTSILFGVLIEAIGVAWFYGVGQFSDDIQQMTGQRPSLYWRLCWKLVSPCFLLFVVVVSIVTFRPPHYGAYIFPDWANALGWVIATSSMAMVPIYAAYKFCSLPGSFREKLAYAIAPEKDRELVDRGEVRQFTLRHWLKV
Experimental: NVS_TR_hDAT is a biochemical, single-readout assay that uses extracted gene-proteins in a cell-free assay. Measurements were taken 1 hour after chemical dosing in a 96-well plate.NVS_TR_hDAT is one of one assay component(s) measured or calculated from the NVS_TR_hDAT assay. It is designed to make measurements of radioligand binding, a form of binding reporter, as detected with scintillation counting signals by Filter-based radiodetection technology.Data from the assay component NVS_TR_hDAT was analyzed into 1 assay endpoint. This assay endpoint, NVS_TR_hDAT, was analyzed in the positive analysis fitting direction relative to DMSO as the negative control and baseline of activity. Using a type of binding reporter, loss-of-signal activity can be used to understand changes in the binding as they relate to the gene SLC6A3. Furthermore, this assay endpoint can be referred to as a primary readout, because the performed assay has only produced 1 assay endpoint. To generalize the intended target to other relatable targets, this assay endpoint is annotated to the transporter intended target family, where the subfamily is neurotransmitter transporter.
Binding assays used specific radioligands (tritiated, iodinated) with non-radioactive competitive displacement ligands in agonist or antagonist protocols (as indicated) and various reference compounds and inhibitors to titrate specific binding to receptors and transporters. Most enzyme assays (CYPs, kinases, phosphatases, proteases, HDACs) used recombinant protein and specific substrates (fluorescence mostly, some colorimetric and radioactive) and inhibitors, followed by a biochemical separation of substrate and product. All assays for the biochemical HTS were initially run in duplicate at a single concentration (10 uM for CYP450 assays and 25 uM for all others). […] Each assay was run with positive and negative controls, and concurrent controls on every plate. The follow-up (secondary) screen tested active chemical-pairs in concentration series, as well as a few additional assays not tested in the primary screen, some selected negative inactives, and several cases re-run in the concentration series for confirmatory purposes.
With `CCCOc1ccc(S(=O)(=O)N2CCN(CC)CC2)cc1-c1nc2c(CC)n(Cc3ccccn3)nc2c(=O)[nH]1` the AC50 was 25 µM (active).
For `CCN(CC)C(=S)SSC(=S)N(CC)CC`, the AC50 was 10.4 µM (active).
With `CCn1nc(C)c2c1C(=O)NCC(c1ccc(O)cc1)=N2` the outcome was “inactive”.
With `CCCCCCCCCC` the outcome was “inactive”.
`CCCCC(CC)C(=O)OCCOCCOCCOC(=O)C(CC)CCCC` (stereo not given) was tested, and the outcome was “inactive”.
`c1ccc(C(O[C@@H]2CCCN(CCc3ccc4c(c3)OCO4)C2)c2ccccc2)cc1` was tested, and the AC50 was 0.063 µM (active).
With `COc1cc(C(C)C)c2c(c1)S(=O)(=O)N(COc1cc(=O)n3cccc(OCCN4CCCCC4)c3n1)C2=O` the AC50 was 2.87 µM (active).
`OCCOCCOCCO` was tested, and the AC50 was 6.63 µM (active).
With `OCc1ccccc1` the outcome was “inactive”.
For `CC[C@H](C)C(=O)O[C@H]1C[C@H](O)C=C2C=C[C@H](C)[C@H](CC[C@@H](O)C[C@@H](O)CC(=O)O)[C@H]21`, the outcome was “inactive”.
For `O=C(NO)C1(NS(=O)(=O)c2ccc(Oc3ccc(F)cc3)cc2)CCOCC1`, the AC50 was 8.77 µM (active).
For `OC(CCl)CCl`, the outcome was “inactive”.
`Cc1nccn1-c1ccc(Sc2cccc(C3(C(N)=O)CCOCC3)c2)cc1` was tested, and the AC50 was 6.99 µM (active).
With `C=CCc1cc(S(=O)(=O)c2ccc(O)c(CC=C)c2)ccc1O` the AC50 was 7.48 µM (active).
With `CC(C)c1nnc2ccc(-c3ocnc3-c3cc(F)ccc3F)cn12` the outcome was “inactive”.
